Measured values as given in PubChem BioAssay (NCATS).
“And” between values parts separate entries of the source, which are not always exact repeats. Identical values can stand only once. Records with an inconclusive call do not appear. Entries that show only a call come without a potency. The source made the active and inactive calls. Unless noted, calls follow the shape of the full dose curve.

Tests used:
[1] = target: Glucocorticoid receptor (Homo sapiens) (UniProt P04150); test: qHTS assay for small molecule antagonists of glucocorticoid receptor signaling (AID 588533; active = well fitted inhibition curve with a large enough effect in the signal ratio, with a control signal flat, not every such curve was filed as active; the % refers to the signal ratio)
Sequence of Glucocorticoid receptor (Homo sapiens) (P04150 whole entry, looked up): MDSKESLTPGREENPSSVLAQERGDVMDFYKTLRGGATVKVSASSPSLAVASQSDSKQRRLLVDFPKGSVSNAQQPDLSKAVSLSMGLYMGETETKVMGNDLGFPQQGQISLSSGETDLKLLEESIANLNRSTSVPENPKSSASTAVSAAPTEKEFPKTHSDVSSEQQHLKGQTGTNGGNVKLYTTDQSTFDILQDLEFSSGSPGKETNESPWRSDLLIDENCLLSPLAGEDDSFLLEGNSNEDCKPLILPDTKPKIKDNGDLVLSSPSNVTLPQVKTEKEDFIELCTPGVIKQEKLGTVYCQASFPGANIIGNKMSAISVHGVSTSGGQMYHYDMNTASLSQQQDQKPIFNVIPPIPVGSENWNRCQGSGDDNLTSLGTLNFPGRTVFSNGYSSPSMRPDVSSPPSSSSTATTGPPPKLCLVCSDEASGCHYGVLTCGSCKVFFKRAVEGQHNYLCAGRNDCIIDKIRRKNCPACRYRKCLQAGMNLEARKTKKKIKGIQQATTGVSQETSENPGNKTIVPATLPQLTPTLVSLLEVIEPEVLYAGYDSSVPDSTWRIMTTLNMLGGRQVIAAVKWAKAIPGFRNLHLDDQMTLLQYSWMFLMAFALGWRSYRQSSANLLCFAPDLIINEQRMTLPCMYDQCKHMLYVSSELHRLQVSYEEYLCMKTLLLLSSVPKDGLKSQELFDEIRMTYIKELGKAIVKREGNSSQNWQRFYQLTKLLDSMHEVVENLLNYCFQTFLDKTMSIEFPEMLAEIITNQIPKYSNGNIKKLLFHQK
Summary of the method: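 Antagonist-mode qHTS: compound titrations added to GRE-bla HeLa cells, then dexamethasone 2 nM final; 18 h, 37 C. CCF4 FRET fluorescence normalized to dexamethasone and DMSO; IC50 from Hill fit.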

[2] = qHTS assay for small molecule antagonists of peroxisome proliferator-activated receptor delta signaling (AID 588535); conditions: HEK293T PPARd-UAS-bla, beta-lactamase FRET ratio, 18 h; 460 nm channel;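 also: cells co-treated with a PPAR-delta agonist as stimulator during compound exposure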
Summary of the method: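 Antagonist-mode beta-lactamase reporter (GeneBLAzer PPAR-delta-UAS-bla) in HEK293T cells, 2% charcoal/dextran FBS, 4000 cells/well. Compound titrations, 18 h at 37 C; CCF4 ratio read, IC50 and efficacy from Hill fits.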

[3] = target: Peroxisome proliferator-activated receptor gamma (Homo sapiens) (UniProt P37231); test: qHTS assay for small molecule agonists of peroxisome proliferator-activated receptor gamma signaling (AID 588536; active = well fitted curve in the direction sought with a large enough effect in the signal ratio, with a control signal flat, not every such curve was filed as active; the % refers to the signal ratio)
Sequence of Peroxisome proliferator-activated receptor gamma (Homo sapiens) (P37231 whole entry, looked up): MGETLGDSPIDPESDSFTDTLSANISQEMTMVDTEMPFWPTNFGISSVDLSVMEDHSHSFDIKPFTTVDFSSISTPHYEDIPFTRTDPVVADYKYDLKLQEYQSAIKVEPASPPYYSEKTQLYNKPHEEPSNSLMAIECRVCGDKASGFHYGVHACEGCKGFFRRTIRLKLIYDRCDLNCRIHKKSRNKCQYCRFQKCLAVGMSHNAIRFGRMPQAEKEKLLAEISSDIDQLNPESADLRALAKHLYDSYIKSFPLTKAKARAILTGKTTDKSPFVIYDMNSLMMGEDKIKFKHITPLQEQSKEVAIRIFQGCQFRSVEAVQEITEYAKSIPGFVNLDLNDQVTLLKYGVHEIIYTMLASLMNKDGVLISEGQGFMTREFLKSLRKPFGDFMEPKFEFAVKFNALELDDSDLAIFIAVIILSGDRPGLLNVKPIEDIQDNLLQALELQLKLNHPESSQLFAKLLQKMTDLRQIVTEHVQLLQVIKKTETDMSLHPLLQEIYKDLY
Summary of the method: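 PPAR-gamma-UAS-bla HEK293 cells in medium with 1% charcoal/dextran-treated FBS were exposed to compounds for 16 h at 37 C. Beta-lactamase activity was read with CCF4 substrate (405 nm excitation, 460/530 nm emission).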

[4] = target: Vitamin D3 receptor (Homo sapiens) (UniProt P11473); test: qHTS assay for small molecule antagonists of vitamin D receptor signaling (AID 588541);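 also: receptor activated by calcitriol during compound treatment; series mostly up to about 77 µM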
Sequence of Vitamin D3 receptor (Homo sapiens) (P11473 whole entry, looked up): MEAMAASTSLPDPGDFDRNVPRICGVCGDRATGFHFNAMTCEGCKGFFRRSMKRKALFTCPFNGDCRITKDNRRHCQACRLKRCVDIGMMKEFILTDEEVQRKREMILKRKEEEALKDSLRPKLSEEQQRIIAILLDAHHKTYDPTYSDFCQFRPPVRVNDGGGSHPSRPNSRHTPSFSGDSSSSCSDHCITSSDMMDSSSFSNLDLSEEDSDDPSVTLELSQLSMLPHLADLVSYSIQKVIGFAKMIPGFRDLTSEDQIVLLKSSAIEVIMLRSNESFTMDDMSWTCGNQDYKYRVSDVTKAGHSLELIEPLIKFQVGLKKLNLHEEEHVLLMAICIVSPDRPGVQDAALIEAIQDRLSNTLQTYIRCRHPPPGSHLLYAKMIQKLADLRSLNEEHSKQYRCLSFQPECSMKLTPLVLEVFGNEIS
Summary of the method: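 VDR-UAS-bla HEK293T cells in 2% charcoal-stripped FBS were stimulated with 1-alpha,25-dihydroxyvitamin D3 (3 nM final) plus compound for 16 h at 37 C. The beta-lactamase CCF4 readout was normalized to 50 nM agonist and DMSO, and Hill fits gave IC50.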

[5] = target: Vitamin D3 receptor (Homo sapiens) (UniProt P11473); test: qHTS assay for small molecule agonists of vitamin D receptor signaling (AID 588543)
Summary of the method: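 Agonist-mode beta-lactamase reporter: HEK293T VDR-UAS-bla cells in charcoal-stripped 2% FBS, compound series 16 h 37 C, CCF4 2 h RT. EC50 from Hill fit, scaled against DMSO and 50 nM calcitriol control.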

[6] = qHTS assay for small molecule agonists of retinoid X receptor alpha signaling (AID 588544); conditions: HEK293T RXRa-UAS-bla, beta-lactamase reporter, 18 h; 530 nm emission
[7] = target: Retinoic acid receptor RXR-alpha (Homo sapiens) (UniProt P19793); test: as above
Sequence of Retinoic acid receptor RXR-alpha (Homo sapiens) (P19793 whole entry, looked up): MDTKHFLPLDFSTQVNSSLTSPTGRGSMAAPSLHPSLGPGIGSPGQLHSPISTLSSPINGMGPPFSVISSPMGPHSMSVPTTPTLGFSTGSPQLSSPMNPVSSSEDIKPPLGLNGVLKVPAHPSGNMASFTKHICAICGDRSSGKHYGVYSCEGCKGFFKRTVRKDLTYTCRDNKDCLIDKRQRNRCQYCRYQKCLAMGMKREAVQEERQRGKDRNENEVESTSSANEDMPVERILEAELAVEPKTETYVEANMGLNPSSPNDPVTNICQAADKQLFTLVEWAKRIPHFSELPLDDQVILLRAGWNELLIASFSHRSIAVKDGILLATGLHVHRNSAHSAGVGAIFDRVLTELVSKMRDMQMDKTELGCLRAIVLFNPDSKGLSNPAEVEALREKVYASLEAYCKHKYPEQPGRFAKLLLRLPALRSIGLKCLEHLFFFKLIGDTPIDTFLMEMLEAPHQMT

[8] = target: Thyroid hormone receptor beta (Homo sapiens) (UniProt P10828); test: qHTS assay for small molecule agonists of thyroid hormone receptor beta signaling (AID 588545)
Sequence of Thyroid hormone receptor beta (Homo sapiens) (P10828 whole entry, looked up): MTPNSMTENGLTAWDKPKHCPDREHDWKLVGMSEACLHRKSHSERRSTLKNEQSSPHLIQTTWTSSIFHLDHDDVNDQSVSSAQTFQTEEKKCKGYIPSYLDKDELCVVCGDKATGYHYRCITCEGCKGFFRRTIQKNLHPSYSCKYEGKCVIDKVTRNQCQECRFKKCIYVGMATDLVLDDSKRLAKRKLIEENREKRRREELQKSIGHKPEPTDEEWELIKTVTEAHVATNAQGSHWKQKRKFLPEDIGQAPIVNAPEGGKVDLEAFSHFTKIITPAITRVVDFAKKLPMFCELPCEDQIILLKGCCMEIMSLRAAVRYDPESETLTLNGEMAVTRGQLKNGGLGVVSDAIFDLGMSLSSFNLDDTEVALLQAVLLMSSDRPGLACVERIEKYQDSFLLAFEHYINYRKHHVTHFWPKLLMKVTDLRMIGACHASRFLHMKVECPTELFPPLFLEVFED
Summary of the method: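 Cells (2500/well) were seeded, incubated 4 hrs at 37 C, dosed with a compound series, incubated 18 hrs, loaded with CCF4 dye for 2 hrs at RT, then read for fluorescence. Data were scaled between DMSO (0%) and 10 nM T3 (100%).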

[9] = qHTS assay for small molecule antagonists of retinoid X receptor alpha signaling (AID 588546; active = well fitted inhibition curve with a large enough effect in the signal ratio, with a control signal flat, not every such curve was filed as active; the % refers to the signal ratio;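 also: cells stimulated with 9-cis-retinoic acid as agonist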); conditions: HEK293T RXRa-UAS-bla, beta-lactamase ratio, antagonist mode; measured here: W530 green channel, cytotoxicity proxy
Summary of the method: (§1)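 Beta-lactamase reporter inhibition, read as CCF4 fluorescence ratio (ex 405, em 460/530 nm) after 2 h at RT. HEK293T UAS-bla cells, 2500/well, were stimulated with 9-cis-RA at 500 or 100 nM final alongside test compound for 18 h at 37 C.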

[10] = target: Retinoic acid receptor RXR-alpha (Homo sapiens) (UniProt P19793); test: as above; conditions: HEK293T RXRa-UAS-bla, beta-lactamase ratio, antagonist mode
Summary of the method: as §1

[11] = target: Thyroid hormone receptor beta (Homo sapiens) (UniProt P10828); test: qHTS assay for small molecule antagonists of thyroid hormone receptor beta signaling (AID 588547; active = well fitted inhibition curve with a large enough effect in the signal ratio, with a control signal flat, not every such curve was filed as active; the % refers to the signal ratio;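 also: cells stimulated with 0.4 nM T3 agonist during compound exposure; series mostly up to about 77 µM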); conditions: TR-UAS-bla HEK293, beta-lactamase ratio, antagonist mode, 18 h
Summary of the method: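 TR-UAS-bla GripTite HEK293 cells in 2% charcoal/dextran FBS medium; compounds 0.59 nM to 92 uM with T3 at 0.4nM final, 18 h at 37 C. Beta-lactamase read by CCF4 fluorescence (460/530 nm); Hill fits gave IC50 and efficacy.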

[12] = target: Voltage-gated inwardly rectifying potassium channel KCNH2 (Homo sapiens) (UniProt Q12809); test: qHTS Assay for Small Molecule Inhibitors of the Human hERG Channel Activity (AID 588834; active = well fitted curve in the direction sought with a large enough effect; an effect the other way counts as inactive or inconclusive;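 also: top concentration of the series differs between compounds; lower thallium flux fluorescence means stronger hERG block; nearly all actives have a fitted effect of over 50% in size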)
Sequence of Voltage-gated inwardly rectifying potassium channel KCNH2 (Homo sapiens) (Q12809 whole entry, looked up): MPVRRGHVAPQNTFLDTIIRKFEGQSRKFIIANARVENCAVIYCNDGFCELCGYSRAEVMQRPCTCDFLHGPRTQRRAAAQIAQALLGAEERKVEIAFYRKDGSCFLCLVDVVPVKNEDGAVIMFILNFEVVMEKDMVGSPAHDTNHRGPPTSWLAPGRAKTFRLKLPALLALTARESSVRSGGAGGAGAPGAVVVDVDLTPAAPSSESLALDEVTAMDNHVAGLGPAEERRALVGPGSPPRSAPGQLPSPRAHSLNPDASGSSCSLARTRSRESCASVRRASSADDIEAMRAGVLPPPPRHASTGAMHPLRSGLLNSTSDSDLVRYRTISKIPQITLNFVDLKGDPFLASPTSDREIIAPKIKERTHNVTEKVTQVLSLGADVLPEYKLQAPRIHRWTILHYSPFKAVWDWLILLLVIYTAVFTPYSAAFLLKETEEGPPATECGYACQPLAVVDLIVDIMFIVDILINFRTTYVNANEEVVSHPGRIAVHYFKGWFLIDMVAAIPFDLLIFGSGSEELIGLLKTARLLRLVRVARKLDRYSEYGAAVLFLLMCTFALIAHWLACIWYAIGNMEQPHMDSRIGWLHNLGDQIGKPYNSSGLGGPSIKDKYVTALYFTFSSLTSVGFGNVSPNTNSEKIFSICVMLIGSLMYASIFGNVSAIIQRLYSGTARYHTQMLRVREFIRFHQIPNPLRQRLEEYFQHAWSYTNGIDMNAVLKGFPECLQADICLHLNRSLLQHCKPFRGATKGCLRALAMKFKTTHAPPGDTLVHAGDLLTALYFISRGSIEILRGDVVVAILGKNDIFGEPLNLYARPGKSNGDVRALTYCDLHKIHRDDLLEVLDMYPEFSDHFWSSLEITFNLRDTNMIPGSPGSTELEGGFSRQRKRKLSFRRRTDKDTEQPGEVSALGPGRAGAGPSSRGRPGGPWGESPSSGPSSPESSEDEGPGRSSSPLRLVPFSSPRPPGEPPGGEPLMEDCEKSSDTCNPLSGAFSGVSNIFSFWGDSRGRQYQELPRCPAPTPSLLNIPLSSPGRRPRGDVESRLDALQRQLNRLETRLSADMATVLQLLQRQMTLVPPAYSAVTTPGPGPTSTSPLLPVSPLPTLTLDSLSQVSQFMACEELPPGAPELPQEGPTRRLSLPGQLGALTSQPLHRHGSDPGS
Summary of the method: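 Kinetic FDSS fluorescence; U2OS + hERG BacMam (~100 virus particles/cell); FluxOR Tl+ flux; ~10 min cpd; AC50 (Hill).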

[13] = target: Luciferin 4-monooxygenase (Photinus pyralis) (UniProt P08659); test: Biochemical firefly luciferase enzyme assay for NPC (AID 624030; active = well fitted curve in the direction sought with a large enough effect; an effect the other way counts as inactive or inconclusive;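 also: purified P. pyralis luciferase at 10 nM with luciferin and ATP substrate; series mostly up to about 59 µM; nearly all actives have a fitted effect of over 70% in size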)
Sequence of Luciferin 4-monooxygenase (Photinus pyralis) (P08659 whole entry, looked up): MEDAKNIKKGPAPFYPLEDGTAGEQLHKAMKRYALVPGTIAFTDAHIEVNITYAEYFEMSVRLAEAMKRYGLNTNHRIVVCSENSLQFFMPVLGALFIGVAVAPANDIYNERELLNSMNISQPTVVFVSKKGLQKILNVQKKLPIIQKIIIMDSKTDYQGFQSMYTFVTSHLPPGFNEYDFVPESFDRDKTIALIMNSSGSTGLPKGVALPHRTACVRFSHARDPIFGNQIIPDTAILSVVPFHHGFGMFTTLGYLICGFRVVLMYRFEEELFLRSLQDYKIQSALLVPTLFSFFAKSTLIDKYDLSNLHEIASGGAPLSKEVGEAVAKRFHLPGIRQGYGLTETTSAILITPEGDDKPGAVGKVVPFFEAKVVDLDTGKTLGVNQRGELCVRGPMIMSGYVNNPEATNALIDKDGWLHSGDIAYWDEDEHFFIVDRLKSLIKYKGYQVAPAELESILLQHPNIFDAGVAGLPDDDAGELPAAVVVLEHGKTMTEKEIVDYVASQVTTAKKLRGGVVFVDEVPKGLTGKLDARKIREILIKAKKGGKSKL
Summary of the method: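 Purified P. pyralis luciferase at 10 nM in 50 mM Tris Acetate (final), luminescence read within 5 minutes of enzyme addition to compounds. Activity normalised to PTC124 versus DMSO; concentration-response curves classed by r2, magnitude and activity.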

[14] = target: Estrogen receptor (Homo sapiens) (UniProt P03372); test: qHTS assay for small molecule agonists of estrogen receptor alpha signaling (AID 588514); also: nearly all actives have a fitted effect of over 70% in size
Sequence of Estrogen receptor (Homo sapiens) (P03372 whole entry, looked up): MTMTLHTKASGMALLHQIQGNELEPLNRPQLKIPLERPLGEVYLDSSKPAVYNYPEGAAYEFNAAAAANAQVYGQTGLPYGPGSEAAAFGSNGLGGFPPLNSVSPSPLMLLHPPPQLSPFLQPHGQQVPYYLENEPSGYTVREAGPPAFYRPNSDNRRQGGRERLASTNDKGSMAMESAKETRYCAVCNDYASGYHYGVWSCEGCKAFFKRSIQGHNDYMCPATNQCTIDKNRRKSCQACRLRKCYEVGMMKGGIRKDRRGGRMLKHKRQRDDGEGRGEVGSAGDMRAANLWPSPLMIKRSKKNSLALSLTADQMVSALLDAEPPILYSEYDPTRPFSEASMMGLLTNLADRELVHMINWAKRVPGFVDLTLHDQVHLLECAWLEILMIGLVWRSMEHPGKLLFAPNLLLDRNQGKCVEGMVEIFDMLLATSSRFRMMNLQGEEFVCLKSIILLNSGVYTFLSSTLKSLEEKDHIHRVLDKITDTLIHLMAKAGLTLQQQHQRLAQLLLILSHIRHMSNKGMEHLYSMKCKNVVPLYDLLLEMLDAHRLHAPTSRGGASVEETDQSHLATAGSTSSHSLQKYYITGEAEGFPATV
Summary of the method: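 ER-alpha-UAS-bla GripTite HEK293 cells, 5000/well in 2% charcoal/dextran-stripped FBS medium, treated with compound titrations 18 h at 37 C. CCF4 beta-lactamase read by fluorescence after 2 h RT; normalised to 20 nM 17-beta-estradiol (100%) and DMSO (0%), Hill fit for EC50 and efficacy.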

[15] = target: Bile acid receptor (Homo sapiens) (UniProt Q96RI1); test: qHTS assay for small molecule antagonists of farnesoid X receptor signaling (AID 588526)
Summary of the method: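 Antagonist mode: titrated compounds tested against chenodeoxycholic acid stimulation (normalized to 50 uM CDCA and DMSO) in GeneBLAzer HEK293T cells for 16 h. Beta-lactamase read by CCF4 fluorescence; IC50 from Hill fits.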

[16] = target: Peroxisome proliferator-activated receptor gamma (Homo sapiens) (UniProt P37231); test: qHTS assay for small molecule antagonists of peroxisome proliferator-activated receptor gamma signaling (AID 588537; active = well fitted inhibition curve with a large enough effect in the signal ratio, with a control signal flat, not every such curve was filed as active; the % refers to the signal ratio;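 also: reporter cells co-stimulated with 50 nM rosiglitazone agonist during compound treatment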)
Summary of the method: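 PPARγ-UAS-bla HEK293 cells (3000/well) in 1% charcoal/dextran-stripped FBS are treated with compound, then stimulated with 50 nM rosiglitazone for 16 h at 37 °C. Read-out is CCF4 β-lactamase fluorescence after 2 h at RT. IC50 comes from Hill fits normalised to rosiglitazone and DMSO.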

[17] = S16 Schwann cell viability assay (CellTiter-Glo assay) (AID 624031; active = well fitted curve in the direction sought with a large enough effect; an effect the other way counts as inactive or inconclusive;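 also: native untransfected S16 rat Schwann cells; series mostly up to about 58 µM; nearly all actives have a fitted effect of over 70% in size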)
Summary of the method: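 Counter-screen for cytotoxicity: parental S16 rat Schwann cells lacking the PMP22 reporters, treated 24 h with compound, viability from cellular ATP by CellTiter-Glo luminescence, normalized to DMSO (0%) and no-cell wells.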

[18] = target: DNA dC->dU-editing enzyme APOBEC-3G (Homo sapiens) (UniProt Q9HC16); test: qHTS for inhibitors of Vif-A3G interactions: Validation (AID 588379; active = well fitted curve in the direction sought with a large enough effect; an effect the other way counts as inactive or inconclusive)
Summary of the method: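 HeLa cells stably expressing Vif and A3G-eYFP, 700 cells/well, incubated overnight at 37 deg C, then exposed to compound overnight at 37 deg C. Inhibition of Vif-mediated degradation read as increased yellow fluorescence (Ex 488/Em 500-530) by laser-scanning cytometry.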

| Structure (SMILES) | outcome [1] | max response [2] | outcome [3] | outcome [4] | outcome [5] | max response [6] | outcome [7] | outcome [8] | max response [9] | max response [10] | activity change % (negative = inhibition) [11] | Potency [12] | Potency [13] | outcome [14] | outcome [15] | outcome [16] | outcome [17] | outcome [18] |
| --- | --- | --- | --- | --- | --- | --- | --- | --- | --- | --- | --- | --- | --- | --- | --- | --- | --- | --- |
| Cc1ccc(C(C)C)c(O)c1 | inactive | -0.969% | inactive | inactive | inactive | -0.0487% | inactive | inactive | -9.5% | -24.5% (inactive) | -7.05% (inactive) | inactive | inactive | – | – | – | – | – |
| CC(=O)Nc1ccccc1 | inactive | 17.1% | inactive | inactive | inactive | -17.4% | inactive | inactive | -2.29% | -0.837% (inactive) | 8.98% (inactive) | inactive | inactive | inactive | inactive | inactive | inactive | – |
| CCCC(O)C(CC)CO (stereo unspecified) | – | 2.27% | inactive | – | – | -0.667% | inactive | inactive | -4.1% | 8.72% (inactive) | 10.7% (inactive) | inactive | inactive | inactive | – | – | – | – |
| COC(=O)c1ccc(O)cc1 | inactive | 34.1% | inactive | inactive | inactive | 3.58% | inactive | inactive | -19.3% | -10.5% (inactive) | -5.41% (inactive) | inactive | inactive | inactive | – | inactive | inactive | – |
| Cc1cccc(Nc2ccccc2C(=O)O)c1C | inactive | – | – | – | – | – | – | inactive | – | – | – | inactive | – | – | – | – | – | – |
| CC(=O)Nc1ccc(C(=O)O)cc1 | inactive | – | inactive | – | – | -5.85% | inactive | inactive | -6.58% | 1.7% (inactive) | 2.92% (inactive) | inactive | inactive | inactive | – | inactive | inactive | – |
| O=C(c1ccccc1)C(O)c1ccccc1 (stereo unspecified) | inactive | -5.59% and -16% | inactive | inactive | inactive | 1.82% and 5.17% | inactive | inactive | -8.34% | 0.509% (inactive) | 7.64% (inactive) and -3.28% (inactive) | inactive | inactive | – | – | inactive | inactive | – |
| Cc1c(N(C)C)c(=O)n(-c2ccccc2)n1C | inactive | 15.6% | – | inactive | inactive | -14.4% and -18.2% | inactive | inactive | -6.41% and -1.97% | -3.15% (inactive) and -4.34% (inactive) | -16.1% (inactive) and 15.3% (inactive) | – | inactive | inactive | inactive | – | inactive | – |
| CN[C@@H]1[C@H](O)[C@H](NC)[C@H]2O[C@@]3(O)C(=O)C[C@@H](C)O[C@H]3O[C@@H]2[C@H]1O | – | – | – | – | – | – | – | – | – | – | – | – | – | – | – | – | – | inactive |
| O=C1c2ccccc2S(=O)(=O)N1CCCCN1CCN(c2ncccn2)CC1 | – | – | – | – | – | – | – | – | – | – | – | – | inactive | – | – | – | inactive | inactive |
